# Compound activity deposited in PubChem BioAssay by several laboratories.
# In the library only some 1.7% were active in any assay of this set; here they are far more common.
# SUMO1 PPI mod: modulators of human SUMO1-mediated protein-protein interactions; inhibition, % at 20 µM; SUMO1 binding to a labelled peptide, TR-FRET, 1 h; AID 602429; hit rate 0.33% among 360,000; P63165; in the data active means inhibition above about 37%
# Rin1-Abl PPI inh: human Rin1-Abl interaction inhibition; P00519+Q13671; inhibition, % at 7.35 µM; AID 588664; TR-FRET Rin1/Abl binding, biochemical; hit rate 0.4% among 360,000; in the data active means inhibition above about 5%, passing the limit was not always enough
# ATG4B inh: inhibitors of human ATG4B cysteine protease; Q9Y4P1; ATG4B cleavage of LC3-PLA2, NBD-HPC fluorescence, 1 h; inhibition, % at 8.33 µM; hit rate 0.51% among 340,000; AID 504462
# Neddylation inh: inhibitors of human cullin neddylation. P61081+Q13564. TR-FRET cullin neddylation, biochemical. inhibition, % at 25 µM. hit rate 0.58% among 360,000; in the data active means inhibition above about 36%
# Target sequence (P61081 whole entry, looked up): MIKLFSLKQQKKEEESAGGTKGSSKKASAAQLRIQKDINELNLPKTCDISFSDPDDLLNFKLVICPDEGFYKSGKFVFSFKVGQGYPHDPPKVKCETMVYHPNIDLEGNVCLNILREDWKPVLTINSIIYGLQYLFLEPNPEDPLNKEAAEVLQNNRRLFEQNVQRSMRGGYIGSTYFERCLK
# Target sequence (Q13564 whole entry, looked up): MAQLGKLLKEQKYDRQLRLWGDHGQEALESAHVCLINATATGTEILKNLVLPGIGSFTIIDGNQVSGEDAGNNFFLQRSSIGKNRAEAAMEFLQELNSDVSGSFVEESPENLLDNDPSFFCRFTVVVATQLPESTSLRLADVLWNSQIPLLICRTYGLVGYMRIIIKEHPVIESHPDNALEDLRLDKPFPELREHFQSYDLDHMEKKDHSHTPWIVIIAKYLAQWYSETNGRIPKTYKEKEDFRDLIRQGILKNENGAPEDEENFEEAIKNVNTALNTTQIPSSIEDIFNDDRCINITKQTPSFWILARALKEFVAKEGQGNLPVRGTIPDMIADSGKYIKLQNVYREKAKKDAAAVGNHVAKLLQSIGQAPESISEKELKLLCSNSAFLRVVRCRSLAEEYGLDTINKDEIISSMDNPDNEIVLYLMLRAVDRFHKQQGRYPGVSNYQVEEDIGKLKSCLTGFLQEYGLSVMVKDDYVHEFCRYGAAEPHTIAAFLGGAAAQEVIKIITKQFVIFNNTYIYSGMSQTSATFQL
# Neddyl conf: confirmation of human cullin neddylation inhibitors; calls only at 25 µM; TR-FRET cullin neddylation biochemical assay; shares compounds with Neddylation inh; AID 652217; hit rate 13% among 1,800;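 further: neddylation substrate is the cullin 1 ring ligase complex with SKP2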
# Numbers without * were called inactive; i = inactive; . = no result given; + = active, no number. Unless noted, no stated cut-off is given here; in the data, active means inhibition above about 40%; inactive means the rest.
SMILES,SUMO1 PPI mod,Rin1-Abl PPI inh,ATG4B inh,Neddylation inh,Neddyl conf
Cn1c(=O)c2[nH]c(NN=Cc3cccc(Br)c3)nc2n(C)c1=O,33,-4,-9,7,.
Cc1c(P(=S)(c2ccccc2)c2ccccc2)[n+]2ccccc2n1CCc1ccccc1,-11,0,.,4,.
CN1CCC[C@H]1CCNc1ccc2c(=O)c3ccccc3n(C)c2c1,82*,-11,-8,.,.
Cn1cc(-c2cccc(Cl)c2)cc(C#N)c1=O,-13,-1,1,39*,i
CS(=O)(=O)N(CC(=O)N/N=C/c1cccc2c1OCCO2)c1ccccc1Br,-6,-4,-17,45*,+
COc1ccccc1N1CCN(C(=O)NCc2cccc(C(F)(F)F)c2)CC1,-2,0,44*,0,.
O=S(=O)(Cc1ccccc1)Nn1cnnc1,60*,-1,7,-4,.
c1ccc(Nc2cccc3c(Nc4ccccc4)cccc23)cc1,-3,0,17,38*,+
CCCCn1c(N)c(N(CCOC)C(=O)c2cc(S(=O)(=O)N3CCOCC3)ccc2Cl)c(=O)[nH]c1=O,-2,2,-19,4,.
C=C(C)C(=O)Nc1cccc(C2=NOC3(C2)C[C@H](C(N)=O)N(C(=O)CC#N)C3)c1 (some centres undefined),.,.,3,.,.
CC(=O)Oc1ccc2nc(/C=C/c3ccccc3)oc(=O)c2c1,-9,2,2,45*,i
CCOc1ccc(N/C=C/C(=O)c2ccc(OC)c(OC)c2)cc1,-9,1,-1,41*,i
O=C(Nc1ccc(-c2nc3ccc(NC(=O)c4cccs4)cc3[nH]2)cc1)c1cccs1,82*,3,1,.,.
Cc1ccc(NC(=O)NC2CCCc3ccccc32)cc1 (centres undefined),-2,-1,7,2,.
Cc1cc(=O)[nH]c2c3ccccc3nn12,-1,5,-9,5,.
O=C(N/N=C/C=C\c1ccco1)c1ccccn1,-10,3,0,61*,i
CC(C)OC(=O)C(C(=O)C(F)(F)F)c1cc(NS(=O)(=O)c2ccc3ccccc3c2)c2ccccc2c1O (centres undefined),19,-2,51*,5,.
CN(C)CCN1CCN(C2CN(CCc3ccccc3)S(=O)(=O)C2)CC1 (centres undefined),14,2,.,9,.
COc1ccc(OC)c(CN2CCN(C(=O)c3ccc(S(=O)(=O)N4CCCCCC4)cc3)CC2)c1,5,1,.,4,.
COc1cc(/C=C2/C(=N)N3C=CSC3=NC2=O)ccc1OCCCOc1ccccc1C,0,3,-1,36,.
COC(=O)c1ccc(CNC(=O)C(C)N=C2NS(=O)(=O)c3ccccc32)cc1 (centres undefined),4,0,8,18,.
Nc1cc2c(cc1Br)-c1c(C(=O)O)cccc1C2O (centres undefined),1,3,3,39*,i
CCCCNC(=O)c1cc2c(C)cc(C)cc2[nH]1,0,0,11,44*,i
Cc1nn(-c2ccccc2)c2[nH]c(=O)cc(C(F)F)c12,3,2,-3,23,.
CC(=O)Nc1ccc(OC(=O)c2c(-c3ccccc3Cl)noc2C)cc1,37*,-1,4,-3,.
SMILES,SUMO1 PPI mod,Rin1-Abl PPI inh,ATG4B inh,Neddylation inh,Neddyl conf
Cc1ccc2cc(C3C(C#N)=C(N)Oc4c3ccc3cccnc43)c(=O)[nH]c2c1 (centres undefined),-13,4,17,-2,.
CCOc1ccc2nc(NC(=O)CSc3nc(-c4ccccc4)c(C#N)c(=O)[nH]3)sc2c1,22,-5,30,0,.
COc1ccc(/C=N/NC(=O)c2cc3cc(OC)c(OC)cc3[nH]2)cc1,0,-4,-20,46*,i
c1ccc(N=C2SCCCS2)cc1,1,-1,.,4,.
C[C@@H]1CN([C@H](C)CO)C(=O)c2cc(Br)cnc2O[C@@H]1CN(C)C(=O)c1cccc(F)c1,-1,3,.,10,.
COc1cccc(/C=N/NC(=O)c2ccc3nc[nH]c3c2)c1O,-8,-2,-8,-5,.
O=C(O)c1cc(N2CCCC2)ccn1,0,0,-2,11,.
CCCC(=O)N1CCC1(C)C(=O)NS(=O)(=O)c1cccs1 (centres undefined),1,-3,.,8,.
C=C(C)C(=O)Nc1cccc(C2=NOC3(C2)C[C@@H](C(N)=O)N(C(=O)/C(C)=C/C)C3)c1 (some centres undefined),98*,2,-6,-18,.
Cc1cccn2c(=O)c3cc(C(=O)N4c5ccccc5CC4C)n(C)c3nc12 (centres undefined),-1,-1,1,.,.
COc1ccc(C(=O)Nc2nc3cc4c(cc3s2)OCO4)c(OC)c1,60*,-5,0,.,.
